RE007 growth inh: less growth of the S. pombe RE007 Vpr strain | hit rate 0.21% among 360,000 | S. pombe RE007 Vpr strain, BacTiter-Glo ATP luminescence, 24 h | Potency, µM (top dose mostly 92.2 µM), hits mostly inhibitors | AID 651644; active means well fitted falling curve with a large enough effect; inconclusive means small, poorly fitted or top-dose-only effect; inactive means no such curve, though single readings can be large or run the other way; further: nearly all actives have a fitted effect of over 50% in size
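Fission yeast RE007 carrying one integrated HIV-1 vpr copy, seeded at OD 0.01 in PMG+AL medium with 23 nL pinned compound. Grown 24 h at 30 degrees; viability read by BacTiter-Glo luminescence after 5 min.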
Sm TGR block: inhibitors of Schistosoma mansoni thioredoxin glutathione reductase. Q962Y6. purified TGR, DTNB reduction, TNB absorbance 405 nm. Potency, µM (series often up to 114 µM), hits mostly inhibitors. hit rate 3% among 360,000. AID 485364; further: nearly all actives have a fitted effect of over 60% in size
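TGR 20 nM + NADPH 100 uM (dispensed conc.), cpd preinc 15 min RT; start with NADPH (500 uM addition) then DTNB (15 mM addition). Kinetic TNB absorbance, 405 nm filter. Four-parameter Hill fit across titration.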
HCMV inh: human cytomegalovirus inhibition; HFF cells, HCMV-luciferase reporter, 72 h; active compounds read low; activity change, negative = inhibition, % at 57.5 µM; hit rate 4.5% among 410,000; AID 1259415; in the data active means activity change below about -60%; inconclusive means no clear call, values can overlap the other calls; inactive means above about -39%
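Inhibition of viral replication was scored as loss of reporter luminescence in HFFs infected with HCMV-luciferase (MOI 1 PFU/cell) for 72 h; compounds tested at 2 doses, normalized to buffer and Salinomycin controls.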
FMDV inh: foot and mouth disease virus antiviral activity. Potency, µM (highest dose often 57.9 µM), most hits filed as inhibitors. FMDV antiviral cell-based qHTS. AID 1159524. hit rate 1.2% among 410,000; calls by dose curve; tested in HEK293T cells; further: read-out not given here; nearly all actives have a fitted effect of over 45% in size
FBPA Giardia inh: inhibitors of Giardia lamblia fructose-1,6-bisphosphate aldolase; purified Giardia FBPA; hit rate 0.71% among 290,000; AID 2451; Potency, µM (top dose mostly 59.6 µM), usual class: inhibitors; further: nearly all actives have a fitted effect of over 55% in size
Target sequence (A8B2U2 whole entry, looked up): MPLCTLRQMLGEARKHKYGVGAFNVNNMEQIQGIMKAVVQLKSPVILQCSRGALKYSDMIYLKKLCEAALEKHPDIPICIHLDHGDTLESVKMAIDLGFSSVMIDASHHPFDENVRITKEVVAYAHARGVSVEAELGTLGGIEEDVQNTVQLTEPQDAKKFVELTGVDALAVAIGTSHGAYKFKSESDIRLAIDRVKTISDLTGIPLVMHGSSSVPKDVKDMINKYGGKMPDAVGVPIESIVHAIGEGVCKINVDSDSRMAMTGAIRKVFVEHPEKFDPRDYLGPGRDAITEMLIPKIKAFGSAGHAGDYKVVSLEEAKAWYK
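40 nM FBPA preincubated 10 min at RT with compound (up to 57.5 uM final), then substrate plus GAPDH/TPI/NAD/arsenate coupling and diaphorase/resazurin added. Fluorescence read after 20 min at RT, 525/598 nm.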
TbPYK inhibitor: T. brucei pyruvate kinase inhibition. TbPYK enzyme, Kinase-Glo Plus ATP luminescence, 45 min. Q57TT1. Potency, µM (highest dose often 76.8 µM), most hits filed as inhibitors. hit rate 0.12% among 410,000. AID 624173; further: nearly all actives have a fitted effect of over 50% in size
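Luminescence from Kinase-Glo Plus, added after a 45-minute room-temperature reaction, served as the end-point read-out. The enzyme and substrate were preincubated with compound before ADP (130 uM final) initiated turnover. Concentration-effect curves came from normalized qHTS data.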
A number is an active result; [ ] = another dose, or the depositor's remark. Only some compounds are listed: those with a hit (about 7.7% of all), similar ones and a draw of the others. Unless noted, the call rests on the fitted dose curve; in most records, active means well fitted curve in the direction sought with a large enough effect; inconclusive means small, poorly fitted or top-dose-only effect, or another doubt; inactive means no such curve, though single readings can be large; an effect the other way counts as inactive or inconclusive.

Screening Cc1cc(N2CCN(c3ccccc3)CC2)n2ncnc2n1 returned RE007 growth inh inactive, Sm TGR block inactive, HCMV inh inconclusive, FMDV inh inconclusive, FBPA Giardia inh inactive and TbPYK inhibitor inactive.
O=C(NCCc1ccccc1)c1ccc(CS(=O)(=O)Cc2ccccc2Cl)o1 was read as Sm TGR block 50µM, HCMV inh inactive, FMDV inh inconclusive and TbPYK inhibitor inactive.
Screening Cc1ccc(NC(=O)COC(=O)C(NS(=O)(=O)c2ccc(Cl)cc2)C(C)O)c(Br)c1 (centres undefined) returned RE007 growth inh inactive, Sm TGR block inactive, HCMV inh inactive, FMDV inh inactive, FBPA Giardia inh inactive and TbPYK inhibitor inactive.
COC(=O)Cn1c(CCC(=O)O)ccc1-c1ccccc1 was read as RE007 growth inh inactive, Sm TGR block inconclusive, HCMV inh inactive, FMDV inh inactive, FBPA Giardia inh inactive and TbPYK inhibitor inactive.
Screening COc1ccc(-n2c(CSc3ccc(Cl)cc3)n[nH]c2=S)cc1 returned HCMV inh inactive.
For CCCN(c1ccccc1F)S(=O)(=O)c1cc(-c2cc(C)no2)ccc1C the results were Sm TGR block inactive, HCMV inh inactive, FMDV inh inactive and TbPYK inhibitor inactive.
Screening O=C1NC(=O)/C(=C\c2ccc(Br)o2)S1 returned Sm TGR block 14.1µM, HCMV inh inactive, FMDV inh inactive, FBPA Giardia inh inactive and TbPYK inhibitor inactive.
Screening O=C(/C=C\C=C/c1ccc2c(c1)OCO2)N1CCCCC1 returned FBPA Giardia inh inactive.
Cc1ccc(-c2nc(CS(=O)CC(=O)NC3CCCCC3)c(C)o2)cc1 (centres undefined) was read as RE007 growth inh inactive, Sm TGR block 13µM, HCMV inh inactive, FMDV inh inactive and TbPYK inhibitor inactive.
Screening Cc1cccc(C(=O)N[C@H](C(=O)Nc2ncc(C)s2)C(C)C)c1 returned RE007 growth inh inactive, Sm TGR block inactive, HCMV inh -107, FMDV inh inactive, FBPA Giardia inh inactive and TbPYK inhibitor inactive.
Screening CC(=O)Nc1ccccc1OCc1cc(=O)n2c(C)csc2n1 returned Sm TGR block inactive, HCMV inh inactive, FMDV inh inactive and TbPYK inhibitor inactive.
For CCC(=O)N1c2ccc(S(=O)(=O)CCC(=O)N3CCN(c4ccccc4F)CC3)cc2CC1C (centres undefined) the results were RE007 growth inh inactive, Sm TGR block 22µM, HCMV inh inactive, FMDV inh inactive, FBPA Giardia inh inactive and TbPYK inhibitor inactive.
O=[N+]([O-])c1cc2c(ccc3occc32)o1 was read as HCMV inh -73.
For Cc1ccc(C(=O)C[n+]2cc(-c3ccc(C)cc3)n3c2CCCCC3)cc1 the results were RE007 growth inh inactive, Sm TGR block inactive, HCMV inh -102, FMDV inh 10µM, FBPA Giardia inh inactive and TbPYK inhibitor inactive.
`CCCn1c(C(O)c2ccc(OC)c(OC)c2)nc2ccccc21` (centres undefined) gave RE007 growth inh inactive, Sm TGR block inactive, HCMV inh -68.7, FMDV inh inconclusive, FBPA Giardia inh inactive and TbPYK inhibitor inactive.
Screening Cc1cccc(-n2ncc(C(=O)NCc3ccc4c(c3)OCO4)c2C2CCN(C(=O)OC(C)(C)C)CC2)c1 returned Sm TGR block inactive, HCMV inh inactive, FMDV inh inactive and TbPYK inhibitor inactive[15.4 µM].
Screening CC(C)CN1CCN(C(=O)COC(=O)c2ccc(S(C)(=O)=O)c([N+](=O)[O-])c2)CC1 returned HCMV inh inactive, FMDV inh inconclusive and TbPYK inhibitor inactive.
Screening Cc1ccc2[nH]c(=O)c(CN(Cc3ccc4c(c3)OCO4)Cc3nnnn3Cc3ccco3)cc2c1 returned RE007 growth inh inactive, Sm TGR block inconclusive, HCMV inh inactive, FMDV inh inactive, FBPA Giardia inh inactive and TbPYK inhibitor inactive.
Screening CCOC(=O)c1cc(-c2ccccc2)n(CCCC(=O)Nc2ccc(C)c(Cl)c2)c1C returned Sm TGR block inactive, HCMV inh inactive, FMDV inh inactive and TbPYK inhibitor inactive[15.4 µM].
Screening CC(NC(=O)c1cccc(Nc2nc3ccccc3n3nnnc23)c1)c1ccccc1 (centres undefined) returned Sm TGR block inactive, HCMV inh -68, FMDV inh inconclusive and TbPYK inhibitor inactive.
`COc1ccc(S(=O)(=O)NCCc2cn3nc(C)c(C)nc3n2)cc1C` gave RE007 growth inh inactive, Sm TGR block 44.7µM, HCMV inh inactive, FMDV inh inactive and TbPYK inhibitor inactive.
Cc1cccc(N2CCN(C(=O)CN3C(=O)COc4ccc(S(=O)(=O)N5CCC(C)CC5)cc43)CC2C)c1 (centres undefined) was read as Sm TGR block inactive, HCMV inh inactive, FMDV inh inconclusive and TbPYK inhibitor inactive.
For Cc1cccc(Nc2cc(C)c3c(O)cccc3n2)c1C the results were RE007 growth inh inactive, Sm TGR block inactive, HCMV inh -65.4, FMDV inh inactive, FBPA Giardia inh inactive and TbPYK inhibitor inactive.
Cc1cccc(Cn2cc(/C=C/[N+](=O)[O-])c3ccccc32)c1 was read as RE007 growth inh inactive, Sm TGR block inactive, HCMV inh -99, FMDV inh inconclusive, FBPA Giardia inh inactive and TbPYK inhibitor inactive.
`COc1ccc(NC(=O)c2ccc(-c3ccc(C)c4ccccc34)o2)cc1` gave RE007 growth inh inactive, Sm TGR block 44.7µM, HCMV inh inactive, FMDV inh inactive, FBPA Giardia inh inactive and TbPYK inhibitor inactive.
Screening COc1ccc(C(=O)N/N=C/c2ccc(OC)c(CSc3ccccn3)c2)cc1 returned RE007 growth inh inactive, Sm TGR block inactive, HCMV inh -65, FMDV inh inactive, FBPA Giardia inh inactive and TbPYK inhibitor inactive.
Screening COc1ccc(NC(=O)CNC(=O)c2ccco2)cc1 returned RE007 growth inh inactive, Sm TGR block inactive, HCMV inh inactive, FMDV inh inactive, FBPA Giardia inh inactive and TbPYK inhibitor inactive.
COC(=O)c1c(N2C(=O)CC(Sc3ncccc3C(=O)O)C2=O)sc(C)c1C (centres undefined) was read as RE007 growth inh inactive, Sm TGR block 20µM, HCMV inh inactive, FMDV inh inactive, FBPA Giardia inh inactive and TbPYK inhibitor inactive.
CN(C)S(=O)(=O)c1cccc(NC(=O)c2cc(-c3cccs3)nn2-c2cccc(Cl)c2)c1 was read as RE007 growth inh inactive, Sm TGR block inactive, HCMV inh -106, FMDV inh inactive, FBPA Giardia inh inactive and TbPYK inhibitor inactive.
O=C(CN1C(=O)CC(c2ccccc2)Sc2ccccc21)Nc1cccc(Cl)c1 (centres undefined) was read as Sm TGR block inactive, HCMV inh inactive, FMDV inh inactive and TbPYK inhibitor inactive.

Screening results as filed in PubChem BioAssay.
